Bioassay records (PubChem BioAssay)
A selection: hits, their analogues and other compounds. The true share with any hit is near 10%.
GPT2 inhibitor – inhibitors of human GPT2 alanine aminotransferase; Potency, µM (series often up to 57.7 µM), without a hit: top-dose activity change, negative = inhibition, usual class: inhibitors; Recombinant GPT2, coupled pyruvate oxidase/HRP Amplex Red fluorescence; actives 0.25% (n = 100,000); Q8TD30; also: nearly all actives have a fitted effect of over 60% in size
Target sequence (Q8TD30 whole entry, looked up): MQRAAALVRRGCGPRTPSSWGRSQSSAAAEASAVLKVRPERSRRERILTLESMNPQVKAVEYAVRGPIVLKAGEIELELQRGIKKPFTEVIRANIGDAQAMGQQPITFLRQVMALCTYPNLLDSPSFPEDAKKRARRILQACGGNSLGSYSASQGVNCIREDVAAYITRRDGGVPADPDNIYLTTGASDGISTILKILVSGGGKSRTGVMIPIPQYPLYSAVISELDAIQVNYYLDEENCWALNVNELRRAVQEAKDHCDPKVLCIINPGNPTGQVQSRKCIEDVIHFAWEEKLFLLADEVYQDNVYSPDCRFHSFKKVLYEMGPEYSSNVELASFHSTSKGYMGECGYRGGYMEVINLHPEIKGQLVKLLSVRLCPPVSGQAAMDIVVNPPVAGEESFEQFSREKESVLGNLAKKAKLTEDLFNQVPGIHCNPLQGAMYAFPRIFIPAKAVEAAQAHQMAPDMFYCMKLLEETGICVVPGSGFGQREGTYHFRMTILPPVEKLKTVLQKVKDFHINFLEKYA
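Recombinant GPT2 (10ng/uL) with 250uM a-KG and 2mM L-alanine, 30 min at room temperature, in HEPES pH 7.5 buffer. Pyruvate detected by pyruvate oxidase/HRP/Amplex Red fluorescence after 30 min in the dark; AOA (50uM) as positive control.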
hNpr1 antagonist – human Npr1 receptor antagonism; Potency, µM (top dose mostly 46.3 µM), without a hit: at the top dose activity change, negative = inhibition, most hits filed as inhibitors; P16066; HEK293 hNpr1 GloSensor cGMP, ANP-stimulated luminescence; AID 1347048; actives 1.6% (n = 76,000); calls by dose curve; also: nearly all actives have a fitted effect of over 60% in size
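Compound pre-incubated 30 min at room temperature on GloSensor-loaded HEK293 cells stably carrying hNpr1 and the pGS-40F cGMP biosensor. Stimulation uses hNppA at 0.1 nM final; luminescence is taken at baseline and 20 min post-agonist.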
HEK cytotox – kills HEK 293 cells | HEK 293 viability, ATP luminescence (CellTiter-Glo), 48-72 h | Potency, µM (doses to about 115 µM), without a hit: top-dose activity change, negative = cytotoxicity, hits mostly inhibitors | actives 6.6% (n = 94,000); also: nearly all actives have a fitted effect of over 60% in size
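Viability of HEK 293 cells, plated at 250 cells/well, was judged by cellular ATP after compound treatment for 48 or 72 hr. Luminescence was imaged 10 min after CellTiter-Glo addition at room temperature.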
FLuc inh – inhibitors of firefly (Photinus pyralis) luciferase | AID 1347043 | purified P. pyralis luciferase, luminescence, biochemical | Potency, µM (doses to about 115 µM), most hits filed as inhibitors | P08659 | actives 2.5% (n = 76,000); also: nearly all actives have a fitted effect of over 65% in size
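Purified 10nM P. pyralis luciferase with 10uM D-luciferin and 10uM ATP in 50mM Tris acetate pH 7.5, 10mM Mg acetate, 0.01% Tween-20, 0.05% BSA. qHTS titration; luminescence read by CCD imager.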
NIH3T3 tox – NIH 3T3 cell cytotoxicity. NIH 3T3 viability, CellTiter-Glo ATP luminescence, 48-72 h. Potency, µM (top dose mostly 96.7 µM), without a hit: at the highest dose activity change, negative = cytotoxicity, usual class: inhibitors. actives 4.3% (n = 94,000). AID 1345082; also: nearly all actives have a fitted effect of over 55% in size
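Cytotoxicity was measured by CellTiter-Glo ATP luminescence after 48 or 72 h compound exposure at 37 °C. Mouse NIH 3T3 fibroblasts were seeded at 400 cells/well and dosed by 23 nL pin transfer.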
Numbers without * were called inactive; [ ] = dose if it differs, or a comment. Unless noted, calls follow the shape of the dose curve; as a rule, active = well fitted curve in the direction sought with a large enough effect; inconclusive = small, poorly fitted or top-dose-only effect, or another doubt; inactive = no such curve, though single readings can be large; an effect the other way counts as inactive or inconclusive. % is scaled to controls: 0 for no effect and ±100 for the full control effect; potency is read from the fitted curve at half-maximal effect.

`Cc1ccc(-c2noc([C@@H]3Cc4nc[nH]c4CN3Cc3cccs3)n2)cc1` gave GPT2 inhibitor -5%[88.5 µM], hNpr1 antagonist -18%[70.6 µM], HEK cytotox 79µM*, FLuc inh 28µM* and NIH3T3 tox 79µM*.
`O=C1OC[C@@H]2CCN(C3CCCC3)Cc3ccc(F)cc3N12` gave GPT2 inhibitor inactive, hNpr1 antagonist -3%[70.6 µM], HEK cytotox inactive, FLuc inh inactive and NIH3T3 tox inactive.
For NC(=O)Cc1c[nH]c2ncc(-c3cccc(C(F)(F)F)c3)cc12 the results were GPT2 inhibitor -6%[88.5 µM], hNpr1 antagonist -27%[70.6 µM], HEK cytotox inconclusive, FLuc inh inactive and NIH3T3 tox 32µM*.
Screening COc1ccc(CN2Cc3cc(NC(=O)c4ccc5c(c4)OCO5)ccc3OC(C)C2=O)cc1 (centres undefined) returned GPT2 inhibitor inactive, hNpr1 antagonist -23%, HEK cytotox 22µM*, FLuc inh inactive and NIH3T3 tox inconclusive.
`COc1ccc(C(=O)N2CCCC(c3nn(C)c(=O)n3C(C)C)C2)cc1OC` (centres undefined) gave GPT2 inhibitor 2%, HEK cytotox -17% and NIH3T3 tox -26%.
Screening Cc1noc(-c2cn(C3CCN(C(=O)c4ccc(F)cc4Cl)C3)nn2)n1 (centres undefined) returned GPT2 inhibitor -16%, hNpr1 antagonist 2%, HEK cytotox -3%, FLuc inh inactive and NIH3T3 tox -22%.
Screening CNC(=O)CCn1ncc2cc(OCc3ccccc3-c3ccc(F)cc3F)ccc21 returned GPT2 inhibitor inconclusive, hNpr1 antagonist -2%[70.6 µM], HEK cytotox 79µM*, FLuc inh inconclusive and NIH3T3 tox inconclusive.
`COc1ccc(NC(=O)N[C@H]2CO[C@H]3[C@@H]2OC[C@H]3OC(=O)Nc2ccc(OC)cc2)cc1` gave GPT2 inhibitor 3%, hNpr1 antagonist -2%, HEK cytotox -9%, FLuc inh inconclusive and NIH3T3 tox inactive.
Screening CN(C)c1ccc(CN2CCOC[C@H]2c2ncc(-c3ccc(F)cc3F)[nH]2)cc1 returned GPT2 inhibitor inconclusive, hNpr1 antagonist -16%[70.6 µM], HEK cytotox inconclusive, FLuc inh inactive and NIH3T3 tox inconclusive.
`Cc1ccc(S(=O)(=O)N2CCCC(Cn3c(C)nc4cccnc43)C2)c(C)c1` (centres undefined) gave GPT2 inhibitor -12%, hNpr1 antagonist inconclusive, HEK cytotox inconclusive, FLuc inh inactive and NIH3T3 tox inconclusive.
For COc1ccccc1Cc1nccc(C2(c3ccccc3Cl)CCNCC2)n1 the results were GPT2 inhibitor 2%[11.5 µM], hNpr1 antagonist -15%, HEK cytotox inconclusive, FLuc inh inactive and NIH3T3 tox 22µM*.
COc1cc2c(CCNC(C)=O)c[nH]c2cc1Cl was read as GPT2 inhibitor 4%.
`O=C(Nc1cc(C2CC2)nn1-c1ccccc1)C1CC1` gave GPT2 inhibitor -2%[88.5 µM], HEK cytotox inactive and NIH3T3 tox -9%[138 µM].
Screening CCN(CC)C(=O)C[C@@H]1CCNC[C@@H]1Cc1cc(CC2CCCCC2)on1 returned GPT2 inhibitor -3%[88.5 µM], hNpr1 antagonist 3%[70.6 µM], HEK cytotox 71µM*, FLuc inh inactive and NIH3T3 tox 25µM*.
CN(CC(O)COc1cccc(CNCCc2ccc(F)cc2)c1)C1CCCCC1 (centres undefined) was read as GPT2 inhibitor inconclusive, hNpr1 antagonist -9%, HEK cytotox 18µM*, FLuc inh inactive and NIH3T3 tox inconclusive.
Screening COCCn1cnc2ccc(-c3cccc(O)c3)nc2c1=O returned GPT2 inhibitor inactive, hNpr1 antagonist 2%[70.6 µM], HEK cytotox -21%[172 µM], FLuc inh inactive and NIH3T3 tox 22µM*.
